Compounds with a hit are over-represented: about 3.2% of the library has one in this group of screens.
CRFBP-R2 block: antagonists of CRF-BP/CRF-R2 complex, primary screen, cell-based, HEK293, calcium dye fluorescence, uHTS; hit rate 0.59% among 350,000; AID 588475, 2011; CRF-induced calcium fluorescence; inhibition, % at 11.8 µM;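 active = inhibition of the ligand-induced calcium signal above about 50% at the single tested concentration, limit read from the data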
FAS TE block: FAS thioesterase domain inhibitors, primary screen, biochemical, fluorescence intensity, uHTS | Fatty acid synthase (Homo sapiens), P49327 | recombinant FAS-TE, OMFH fluorogenic substrate, fluorescence endpoint | inhibition, % at 15 µM | hit rate 0.67% among 360,000 | AID 602261, 2012;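 active = compounds whose normalised, plate-corrected inhibition of enzyme fluorescence in the single-dose primary screen is 50% or more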
Cardio protect: cardioprotection against H2O2-induced cell death, primary screen, uHTS, H9c2 cells, ATPLite luminescence; H9c2 cardiomyocytes, H2O2 injury protection, 2 h; protection from H2O2 cell death, % at 20 µM; hit rate 0.63% among 360,000; AID 588492, 2011;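 active = compounds giving at least 50% protection of heart cells from peroxide-induced death in the single-dose screen, raw or plate-pattern-corrected value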
PfG6PD inh: PfG6PD enzyme inhibitors, primary screen, biochemical, fluorescence intensity, uHTS; PfGluPho enzyme, NADPH resazurin-diaphorase fluorescence; inhibition, % at 20 µM; hit rate 0.78% among 350,000; AID 504690, 2011; glucose-6-phosphate dehydrogenase-6-phosphogluconolactonase (Plasmodium falciparum 3D7);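 active = inhibition reaching at least a set limit at 20 µM in the primary screen, cut at about 59% in these data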
CRFBP-R2 agonist: agonists of CRF-BP/CRF-R2 complex, primary screen, cell-based, HEK293, calcium dye fluorescence, uHTS. calcium dye fluorescence (FLIPR); percent of saturating CRF peptide response. activation, % at 13.2 µM. hit rate 0.46% among 350,000;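 active = activation of at least 50%, plus an integration ratio under a set limit after plate pattern correction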
aDG glyco act: activators of alpha-DG glycosylation, primary screen, uHTS, Pro5-aDG cells, AlphaScreen | alpha-DG glycosylation AlphaScreen (IIH6); 0% Pro5, 100% B10-LARGE cell signal | activation, % at 10 µM | hit rate 0.22% among 360,000;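 active = activation of at least 8% versus controls, or a plate z-score of at least 8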;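 also: Pro5 are CHO cells carrying HIG-tagged alpha-DG that lacks glycosylation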
FAS-TE inh conf: FAS thioesterase domain inhibitors, confirmation, biochemical, fluorescence intensity, single concentration | shares compounds with FAS TE block | recombinant FAS-TE, OMFH fluorogenic substrate | inhibition, % at 15 µM | hit rate 45% among 2,300;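 active = compounds inhibiting the enzyme by at least 50% at 15 µM in any one of the replicates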
Of the large screens only hits and unclear results are named; the others gave an inactive call (follow-up assays come after a bar, where shown).

O=C(c1ccc(Cl)cc1)[C@@H]1[C@@H]2C(=O)N(c3cccc4ccccc34)C(=O)[C@@H]2C2c3ccccc3C=NN21 (stereo partly specified)	FAS TE block 85 | FAS-TE inh conf inactive
O=C(NNc1nc(-c2ccccc2)c2cc(Br)ccc2n1)c1ccc(S(=O)(=O)N2CCOCC2)cc1	FAS TE block 80.0 | FAS-TE inh conf inactive
Cc1coc2c1C(=O)C(=O)c1c-2ccc2c1CCCC2(C)C	FAS TE block 58 | FAS-TE inh conf inactive
Cc1ccc(C(=O)c2cnc3cc4c(cc3c2S(=O)(=O)c2ccccc2)OCCO4)cc1	FAS TE block 72 | FAS-TE inh conf inactive
CCC(=O)OCCNc1cc(Sc2nc3ccccc3[nH]2)c2nonc2c1[N+](=O)[O-]	FAS TE block 80 | FAS-TE inh conf 83
COc1cccc(C(=O)Nn2cnnc2)c1OC	none
CC(C)CCn1c(O)c(N=NC(=O)c2ccco2)c2ccccc21	none
CCN(c1ccccc1)S(=O)(=O)c1cccc(C(=O)OCc2nc3sc(C)c(C)c3c(=O)[nH]2)c1	FAS TE block 52 | FAS-TE inh conf inactive
CC(C)(C)c1ccc(C(=O)NCCC(=O)Nc2cc(Cl)ccc2N2CCOCC2)cc1	FAS TE block 67 | FAS-TE inh conf 67
COc1cccc(CN2CCN(Cc3ccc4c(NC(C)=O)cccc4n3)CC2CCO)c1 (stereo unspecified)	none
Cc1c(Br)c([N+](=O)[O-])nn1CC(=O)N1CCc2ccccc2C1	FAS TE block 64 | FAS-TE inh conf 59
CCc1ccc(N2C(=O)c3sc4nnc(C)c(=O)n4c3C2=O)cc1	none
COc1ccc(NC(=O)COC(=O)c2cc([N+](=O)[O-])ccc2N2CCOCC2)cc1	FAS TE block 80 | FAS-TE inh conf 60
CC1(C)CN2C(=S)N(c3ccccc3)C(c3ccccc3)N2C1 (stereo unspecified)	none
CC(NC(=O)c1cccc(S(=O)(=O)N2CCN(Cc3ccccc3)CC2)c1)c1ccc(Br)cc1 (stereo unspecified)	none
CC(C)(C)c1ccc(/C=C2\CCn3c2nc2cc(C(=O)O)ccc2c3=O)cc1	FAS TE block 84 | FAS-TE inh conf 88
O=C(COC(=O)c1ccc(S(=O)(=O)N2CCOCC2)cc1)Nc1ccccc1OC(F)F	none
COc1ccc(NC(=O)Nc2ccc(Cc3ccncc3)cc2)c(OC)c1	none
Cc1cc(NC(=O)CSC2=NS(=O)(=O)c3ccccc3N2)no1	none
O=C(COC(=O)c1cc([N+](=O)[O-])ccc1N1CCOCC1)Nc1c(Cl)cccc1Cl	FAS TE block 67 | FAS-TE inh conf 75
CC(=O)Oc1ccccc1C(=O)OCCN=C1NS(=O)(=O)c2ccccc21	none
COc1ccc2c(c1)[C@@H]1[C@H](CO2)[C@H](c2ccccc2)[C@]2(C)C(=O)Nc3ccc(C)cc3C(=O)N12	FAS TE block 83.0 | FAS-TE inh conf inactive
CCOc1ccc(N(CC(=O)N2CCC(Cc3ccccc3)CC2)S(C)(=O)=O)cc1	none
